The source of these data is PubChem BioAssay (NCI).

Common to all, as to experiment: NCI-60 one-dose screen, 48 h (100 = growth as untreated, 0 = no growth, -100 = all killed)
What all share (conditions): 10 µM unless noted

For assay [1], the system named is NCI-H23 lung.
Assay [2] relates to NCI-H226 lung.
Assay [3] deals with NCI-H322M lung.
The subject of assay [4] is HOP-62 NSCLC.
Assay [5] deals with NCI-H460 lung.
In assay [6] the test system is HOP-92 NSCLC.
The subject of assay [7] is NCI-H522 lung.
Assay [8] deals with A549/ATCC NSCLC.
Assay [9] has as its system 786-0 renal.
The test system of assay [10] is COLO 205 colon.

Where “and” joins values, the source holds several entries; their conditions need not be identical. Equal values may be shown once. About 83,000 compounds went through this panel and 20% of them were active in at least one assay; those are over-represented in the sample as a whole.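 Percent growth is the endpoint: 0 to 100 indicates growth inhibition (40 means 60% inhibition), 0 means no net growth, and negative values indicate cell death.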 A number with no mark means an inactive call. Calls of active or inactive are those of the source. The calls were made as follows: active = growth percent below 10; inactive = the rest.

Regarding `O=C(Nc1ccc(S(=O)(=O)N2CCCCC2)cc1)C(Cl)Cl`, the growth is 103% in assay [1]; 127% in [2]; 114% in [3]; 108% in assay [4]; 108% in assay [5]; 116% in assay [6]. The growth in assay [7] is 98.4%; in assay [8] it was 104%; in assay [9], 98.9%; in assay [10], 120%.
On to `Nc1nn2c(-c3cc4cc(Br)ccc4oc3=O)ccnc2c1N=Nc1ccc(Br)cc1`, for which the growth in assay [1] was -7.78% (active); in assay [2] it was -25% (active); in [3], 23.7%; in assay [4], -11.9% (active); in [5] it was 15%; in assay [6] it was -5.4% (active). In addition, the growth is 24.6% in assay [7], 39.6% in [8], 13.8% in assay [9] and 35.8% in assay [10].
With `COc1cc(CNC(=O)C[C@H](C)CCC=C(C)C)ccc1OCc1cn(-c2ccc(Cl)c(Cl)c2)nn1`, the growth in [1] is 68.5%; in assay [2], 50.5%; in [3], 82.5%; in [4], 95.7%; in [5], 45.5%; in assay [6], 51.6%. In addition, the growth in [7] is 61.5%; in assay [8], 46.5%; in assay [9] it was 80.4%; in assay [10] it was 53.6%.
On to `C#CCN(C)CCCOc1ccc(N(C)C(=O)c2cc(C(C)C)c(O)cc2O)cc1Cl`, for which the growth in assay [1] is 12.3%; in assay [2], 13.7%; in [3], 34.8%; in assay [4] it was 34.6%; in [5] it was -13.3% (active); in assay [6], -23.9% (active). For the same molecule, the growth in [7] was 12.6%; in [8] it was 15.9%; in [9], 33.5%; in assay [10], 7.34% (active).
In the case of `COc1c2c(cc3c1C(CCc1ccccc1)N(C)CC3)OCO2` (stereo not given), the growth in [1] is 5.64% (active); in assay [2] it was -1.8% (active); in assay [3], 28.7%; in assay [4], 36.6%; in assay [5] it was 1.55% (active); in [6] it was 1.44% (active). Besides, the growth in [7] is 11.4%; in assay [8], 21.4%; in [9], 12.6%; in assay [10], -56.5% (active).
Consider `N#CC1=C(c2cccs2)Nc2c(c(-c3ccccc3)nn2-c2ccccc2)C12C(=O)Nc1ccc(Cl)cc12` (stereo not given), for which the growth is 23.8% in assay [1]; 51.6% in assay [2]; 47.1% in [3]; 28.8% in assay [4]; 6.17% (active) in assay [5]; -8.79% (active) in assay [6]. Moreover, the growth in assay [7] is 3.38% (active); in [8] it was 24.4%; in assay [9], 22.3%; in [10], -29.2% (active).
For `Cn1cc(-c2cc3nc(-c4cn(C)c5ncccc45)cc(N)n3n2)c2cc(F)ccc21`, the growth in assay [1] is 21.2%; in assay [2], 3.92% (active); in [3], 52.1%; in assay [4], -14.7% (active); in [5], 37.6%; in assay [6] it was -0.741% (active). Besides, the growth in [7] is 22.7%; in [8], 19.6%; in assay [9], 17.6%; in assay [10], 47.1%.
With `O=C(Nc1nc2ccccc2s1)Nc1ccccc1Cl`, the growth in assay [1] was 70.5%; in assay [2], 31.5%; in assay [3] it was 94.3%; in [4], 12.2%; in [5], 66.9%; in assay [6] it was 74.3%. The growth in [7] was 64.1%; in [8], 74.5%; in assay [9] it was 41%; in assay [10], 97.5%.
Regarding `CC(=O)Nc1cccc(-n2c(COc3ccc(Br)cc3)nc3ccccc32)c1`, the growth in [1] is 94% and 107%; in [2], 76.2% and 107%; in assay [3], 103% and 104%; in [4], 119% and 114%; in assay [5], 105% and 107%; in assay [6] it was 90% and 108%. The growth in assay [7] was 97.1% and 108%; in assay [8], 115% and 108%; in [9], 115% and 103%; in [10] it was 108% and 124%.
Take `Cc1nc2sccn2c1-c1nnc(SCc2ccccc2)o1`: the growth was 86.1% in assay [1]; 75.5% in [2]; 90.4% in assay [3]; 99.9% in assay [4]; 99.6% in assay [5]; 71.9% in assay [6]. The growth is 78.2% in assay [7], 91.2% in assay [8], 76.1% in assay [9] and 112% in [10].
